Laboratory results published in PubChem BioAssay AID1851 (National Center for Advancing Translational Sciences (NCATS), 2009).
About 5,800 (36%) of roughly 16,000 compounds were called active. Inconclusive results (about 23%) are left out. Calls come from the whole dose curve; as a rule, active = well fitted curve in the direction sought with a large enough effect; inconclusive = small, poorly fitted or top-dose-only effect, or effect the other way; inactive = no such curve, though single readings can be large or run the other way. The list shows a part of the results.

Target: Cytochrome P450 2C19 (Homo sapiens) (UniProt P33261)
Sequence (P33261 whole entry, looked up): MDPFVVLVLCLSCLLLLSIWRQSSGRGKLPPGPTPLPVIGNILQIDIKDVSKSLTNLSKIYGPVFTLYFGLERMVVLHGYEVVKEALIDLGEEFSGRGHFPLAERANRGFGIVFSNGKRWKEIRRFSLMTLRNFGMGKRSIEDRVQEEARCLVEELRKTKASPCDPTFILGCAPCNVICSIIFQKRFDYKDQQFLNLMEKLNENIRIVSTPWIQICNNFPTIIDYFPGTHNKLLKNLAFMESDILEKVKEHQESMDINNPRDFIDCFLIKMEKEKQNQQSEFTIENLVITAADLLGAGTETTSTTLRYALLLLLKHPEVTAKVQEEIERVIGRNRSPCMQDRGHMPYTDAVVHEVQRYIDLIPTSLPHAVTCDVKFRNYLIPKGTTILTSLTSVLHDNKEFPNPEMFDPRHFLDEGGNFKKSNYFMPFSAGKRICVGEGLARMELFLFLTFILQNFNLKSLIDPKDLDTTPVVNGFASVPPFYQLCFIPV
Experiment: Cytochrome panel assay with activity outcomes
Settings: recombinant CYP, pro-luciferin dealkylation, luminescence, p450-cyp2c19; series mostly up to 57.1 µM; activity, negative = inhibition: at the top concentration
% is set by controls: 0 for no effect and ±100 for the full control effect.

activity, negative = inhibition, inactive:
COc1cccc(/C=c2/s/c(=C(\C#N)C(=O)N3CCOCC3)n(-c3ccccc3)c2=O)c1 -26%, CCCCC(=O)Nc1cc(OCC)c(NC(=O)c2ccccc2[N+](=O)[O-])cc1OCC -2.64%, CN1C(=O)C[C@H](c2ccccc2)C1=O -32.1% [at 25.6 µM], O=C(c1ccncc1)N1CCC2(CCN(Cc3ccncc3)CC2)CC1 -43.2%, COc1ccc(-c2nc3cnc(N4CCN(C)CC4)nc3n(C3CC3)c2=O)cc1 0.141%, CCCCN(C)C(=O)c1coc(=O)c2ccccc12 -26.6%, CC(C)NC(=O)N1CC2(CCN(C(=O)c3ccco3)CC2)C1 -2.81%, CCCC[P+](CCCC)(CCCC)Cc1ccc(NC(=O)[C@@H](Cc2ccc3ccccc3c2)NC(=NC2CCCCC2)NC2CCCCC2)cc1 1.34%, COc1ccc(-c2nc3cnc(N4CCNCC4)nc3n(Cc3cccs3)c2=O)cc1 -34.1%, N#Cc1cccc(NC(=O)N2CC[C@@]3(CCCNC3)C2)c1 -30.4%, CC(=O)N1CCC2(CC1)CN(c1ccccn1)C2 9.66%, CCCCC1CC(/C(C)=N/NC(N)=O)OC1=O (stereo not drawn) -23%, N[C@@H](Cc1c[nH]c2ccccc12)C(=O)O -11.9%, c1ccc(Nc2ncnc3ccc(-c4ccc5c(c4)OCO5)cc23)cc1 -41.2%, CN(CCc1ccc(Cl)c(Cl)c1)CCN1CCCCCC1 -43.2%, CC(=O)NNC(=O)C(O)(c1ccccc1)c1ccccc1 9.3%, CC(C)CN1CCCC2(CCN(C(=O)c3cc(C(F)(F)F)cc(C(F)(F)F)c3)CC2)C1 -8.77%, Cc1ccccc1-c1nc(NC2CCNCC2)c2ccccc2n1 -11.2%, CC(=O)OC[C@@H]1O[C@H](C/C=N\O[C@@H](C)CN2CCCCc3nc(C)c(C)cc32)C=C[C@@H]1OC(C)=O 34.1% [at 11.4 µM], ClC(Cl)(Cl)C(N1CCN(c2ccccc2)CC1)N1CCN(c2ccccc2)CC1 21% [at 11.4 µM], c1ccc2c(c1)nnn2CN1CCOCC1 22.7% [at 11.4 µM], Nc1ccc(S(=O)(=O)c2ccc(NC(=O)c3cccnc3)cc2)cc1 3.12% [at 11.4 µM], Cc1ccc(=O)n(-c2ccccc2)c1 -31.4%, CCNc1ncc2nc(-c3cccs3)c(=O)n(CCC#N)c2n1 -20.2%, CCC[C@H]1C[C@H](C(=O)N[C@H]([C@@H]2O[C@H](SC)[C@@H](O)[C@H](O)[C@@H]2O)[C@H](C)O)N(C)C1 10.7% [at 25.6 µM], C1CCc2nnnn2CC1 21.2% [at 25.6 µM], Cc1cc(C)c(C(N)=O)c(NC(=O)Nc2ccccc2)n1 -7.94%

AC50, inactive:
O=c1onc2n1-c1cc(Br)ccc1OC2, NC1(C(=O)O)CC(C(=O)O)C1 (stereo not drawn), CCn1c(=O)cc(SCC(=O)N2CCN(C(=O)c3ccco3)CC2)c2ccccc21

AC50, active:
Cc1cccc(CN(C)CCc2ccccn2)c1 15.8 µM, COc1ccc2[nH]c(-c3ccccc3)c(CCNC(C)=O)c2c1 7.94 µM, Cc1c(/C=C2\SC(=O)N(CC(=O)Nc3ccc4c(c3)OCO4)C2=O)c2ccccc2n1C 2.51 µM, c1ccc2nc(-c3ccncc3)ccc2c1 3.55 µM, C[C@@H](C(=O)Nc1ccc2ccccc2c1)[C@H]1C[C@]1(C)[C@H](NC(=O)c1cnccn1)c1ccccc1 15.8 µM, O=C(Nc1cccc2ncccc12)c1ccc(-c2ccc(Br)cc2)o1 4.47 µM, COc1cccc(Cn2c(=O)cnc3cnc(N(C)C)nc32)c1 2.51 µM, COC(=O)c1cccc(C(=O)Nc2ccc(C)cc2)n1 11.2 µM, CN(Cc1ccco1)c1ccnc(-c2cccnc2)n1 6.31 µM, CCCC(=O)Nc1ccc2nc(SCC(=O)Nc3ccc(N4CCOCC4)c(Cl)c3)sc2c1 3.98 µM, O=c1c2ccccc2nc2n1C(CSCc1cccc(C(F)(F)F)c1)CS2 (stereo not drawn) 0.251 µM, CCCC[C@@H]1CN2[C@H](c3ccc(Br)cc3)[C@H](C)CC[C@H]2C(=O)O1 3.98 µM, O=C1CC(=Nc2ccccc2)NN1c1ccccc1 5.62 µM, C=CCNC(=O)c1csc(-c2ccccc2)n1 10 µM, Cc1cc(N2CCOCC2)nc(SCc2ccc(Cl)cc2Cl)n1 2.24 µM, COCCNc1ncnc2ccc(-c3c(C)noc3C)cc12 10 µM, Cc1ccc(OC(=O)c2ccc(N3CCOCC3)c([N+](=O)[O-])c2)cc1 20 µM, N#Cc1c(SCC(N)=O)nsc1SCc1ccccc1Cl 1.12 µM, c1ccc(-c2nc3ccccc3o2)nc1 14.1 µM, O=C(NCCN1CCOCC1)c1ccc2ccccc2c1 7.94 µM, COc1ccccc1CNc1ncncc1-c1ccccc1C(F)(F)F 1.58 µM, Cc1cc(NC(=O)C2CCCCC2)nc2c1c(=O)oc1ccccc12 8.91 µM, O=C1CN=C(Nc2ccccc2)N1Cc1cccs1 14.1 µM, O=C(CCN1C(=O)c2ccccc2C1=O)NC(=S)Nc1cccc(Cl)c1 4.47 µM, Cc1ccccc1-c1ccc2ncnc(N(C)C)c2c1 7.94 µM, Cc1ncc(N=Nc2ccccc2Cl)c(-c2ccccc2)n1 14.1 µM, c1ccc(Cn2c(CN3CCCC3)nc3ccccc32)cc1 3.55 µM, CCCCCn1c(CN2CCN(c3cc(Cl)ccc3C)CC2)nc2c1c(=O)[nH]c(=O)n2C 3.55 µM
